Screening results from PubChem BioAssay.
NS1 function inh – blocks influenza NS1 protein function; Potency, µM (highest dose often 46.1 µM), without a hit: at the highest dose activity, positive = more growth; 270,000 compounds, 0.4% hits; AID 2326; calls by dose curve; note: potency is the fitted concentration of half-maximal effect; actives are rising curves; nearly all actives have a fitted effect of over 50% in size
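In this qHTS, NS1 from influenza A is expressed in budding yeast, where it slows growth. Cells are switched from glucose to 2% galactose medium (pH 6.0, -URA), treated with compound, and growth recovery is read at OD600.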
Shiga inhibitor – Shiga toxin inhibition. Vero cells, Shiga toxin protein synthesis inhibition reporter. inhibition, % at 38.7 µM. 290,000 compounds, 9.2% hits. AID 2315; in the data active = inhibition mostly above about 28%, no sharp cut-off; inactive = mostly below about 43%; note: 0% is about no effect
Pf growth 96h – P. falciparum growth inhibition at 96 hour, primary screen for plastid delayed-death inhibitors. P. falciparum luciferase reporter growth, 96 h. Potency, µM (titrated, usually from 28.7 µM), for the others: top-dose activity change, negative = inhibition, most hits filed as inhibitors. 320,000 compounds, 6.9% hits; note: potency is the fitted concentration of half-maximal effect; % is set by controls: 0 for no effect and ±100 for the full control effect
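Cell-based qHTS: luciferase-tagged P. falciparum in erythrocytes (2% hematocrit, 0.05% parasitemia final) incubated with compounds for 96 hours, 37 C, 5% CO2; luciferase detection reagent then added and luminescence measured.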
Cycloheximide cs – counter-screen hit for Shiga toxin inhibitors, cycloheximide. cell reporter, cycloheximide protein synthesis inhibition counterscreen. max response, %. AID 2314. 300,000 compounds, 12% hits; in the data active = max response mostly above about 13%, no sharp cut-off; inactive = mostly below about 14%; note: read at 38.3 µM for the half of the compounds with a filed dose; 0% is about no effect
Pf growth 48h – inhibits P. falciparum growth in the first generation, 48 h; 310,000 compounds, 5.9% hits; Potency, µM (series often up to 28.7 µM), for the others: top-dose activity change, negative = inhibition, usual class: inhibitors; P. falciparum luciferase growth in erythrocytes, 48 h; note: potency is the fitted concentration of half-maximal effect; % is set by controls: 0 for no effect and ±100 for the full control effect
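Here the parasites carry a stable luciferase gene and grow inside erythrocytes in Albumax-based RPMI medium with compound for one erythrocytic cycle. Activity is scored as loss of luminescent signal.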
SARS PLpro yeast – SARS-CoV PLP inhibition in yeast; S. cerevisiae expressing SARS-CoV PLpro, growth rescue; Potency, µM (series often up to 32.9 µM), for the others: at the highest dose activity, positive = growth rescue, hits mostly activators; 330,000 compounds, 0.19% hits; AID 485353; calls by dose curve; note: potency is the fitted concentration of half-maximal effect; 0% is about no effect; nearly all actives have a fitted effect of over 55% in size
The depositor's hits bear a star; i = inactive; u = inconclusive; x = no result shown; [ ] = remark or other dose. In the library only some 21% were active in any assay of this set; here they are far more common. Unless noted, calls come from the whole dose curve; as a rule, active = well fitted inhibition curve with a large enough effect; inconclusive = small, poorly fitted or top-dose-only effect, or another doubt; inactive = no such curve, though single readings can be large or run the other way.

SMILES | NS1 function inh | Shiga inhibitor | Pf growth 96h | Cycloheximide cs | Pf growth 48h | SARS PLpro yeast
CC(=O)NC(CC(=O)OCC(=O)c1c(N)n(CC(C)C)c(=O)n(C)c1=O)c1ccccc1 (centres undefined) | x | x | 9.3µM* | x | 12µM* | 3%
O=C1C=C(c2ccc3ncccc3c2)C[C@@H](c2ccc3c(c2)OCO3)C1 | x | x | u | x | u | -10%
O=c1[nH]c2cc3c(cc2cc1C(c1nnnn1Cc1ccccc1)N1CCN2CCCC2C1)OCCO3 (centres undefined) | u | 11 | 12µM* | 6 | u | 5%
CCOc1ccc(Cn2nnc(C(=O)NCc3ccc(OC)cc3)c2N)cc1 | 11% | -9 | 0.93µM* | -3 | 10% | u
O=C(O)c1cccc(Nc2ncnc3sccc23)c1 | 14% | 41 | 375% | 25* | 162% | 1%
CC(=O)N1CCN(c2ccccc2NC(=O)COc2ccc(Cl)cc2Cl)CC1 | -68% | -10 | x | -2 | 10µM* | -5%
CC(NS(=O)(=O)c1cccc(C(=O)NCc2ccncc2)c1)c1ccccc1 (centres undefined) | x | x | -7% | x | -28% | -2%
O=C(NCCC1=CCCCC1)c1cc2ccccc2oc1=O | -4% | 67* | 39% | 19* | 26% | 0%
COc1cccc(-c2nnn(CCC(=O)O)n2)c1 | -5% | -6 | u | -2 | 8% | 1%
O=C(OCc1c(-c2ccccc2)ncc2ccccc12)c1cccc(Br)c1 | x | x | u | x | u | 1%
CCOc1cc(/C=C/c2ccc3cccc([N+](=O)[O-])c3n2)ccc1OCC(=O)N(C)C | x | 10 | u | 3 | u | 0%
COc1ccc(S(=O)(=O)N(C)C)cc1NC(=O)c1ccc2c(c1)NC(=O)C(C)S2 (centres undefined) | x | x | 5.2µM* | x | 9.3µM* | -5%
O=C(NCc1ccccc1)NC(=O)c1ccccc1 | -7% | 47 | x | 2 | 23% | -4%
Cc1cccc(C(C(=O)NCc2ccc(F)cc2)N(C(=O)c2csnn2)C2CC2)c1 (centres undefined) | -10% | 10 | 25% | -2 | 0% | 2%
O=C(COc1ccc(-c2ccccc2)cc1)N/N=C/c1cc(O)ccc1Br | -3% | 19 | 8.3µM* | 3 | -8% | -30%
COc1ccc(C(=O)C(C)OC(=O)c2nc3nccc(C)n3n2)cc1 (centres undefined) | x | x | 31% | x | 9% | -5%
CN(C)CCCNC(=S)Nc1ccc(Oc2ccccc2)cc1 | x | 67 | u | 26* | 23% | -1%
CC(=O)Nc1c(O)nc(SCC(=O)Nc2cccc(C)c2)[nH]c1=O | 4% | -12 | 7% | -7 | x | 0%
C/C(=N\NC(=S)NC1CCCCC1)c1ccc(Cl)c(Cl)c1 | 6% | -2 | 4.1µM* | -1 | 2.3µM* | -1%
O=C1Oc2ccccc2C(=O)C1C(CC(O)c1ccc(-c2ccc(Br)cc2)cc1)c1ccccc1 (centres undefined) | x | x | -25% | x | -3% | x
CCOc1cccc(=NC2CCCCC2)c2c(C)n(C)c(C)c12 | 0% | 13 | u | 2 | 1.9µM* | 0%
COc1ccc(-c2nn(-c3ccccc3)cc2C(N)=O)cc1OC | 9% | x | 15µM* | 6 | 42% | 1%
O=C(CCc1ccccc1)OCCN1CCOCC1 | 6% | 26 | 10µM* | 5 | 67% | 7%
O=C(NC1(C(=O)NC2CCCC2)CCCCC1)c1ccc2c(c1)OCO2 | -10% | -19 | 9.3µM* | -4 | -17% | 1%
C=CCn1c(=O)/c(=C2/Sc3cc(OC)ccc3N2C)s/c1=C1\C(=O)N(CC)C(=S)N1C | -1% | 53* | 29% | 21* | -6% | -1%
SMILES | NS1 function inh | Shiga inhibitor | Pf growth 96h | Cycloheximide cs | Pf growth 48h | SARS PLpro yeast
COc1ccc(C(=O)c2ccc(OC)cc2O)c(O)c1 | -48% | 47 | 32%[5.75 µM] | 11 | u | 6%
CCOc1ccc(NC(=O)Nc2ccc3c(c2)nc(C)n3C)cc1 | u | 20 | -13% | 2 | u | 0%
O=C(Nc1ccc(-n2ccc(C(F)(F)F)n2)cc1)Nc1cccc(Cl)c1 | -49% | 50* | u | 31* | u | -5%
CN(CC(=O)Nc1ccc(S(=O)(=O)N2CCCC2)cc1)Cc1ccc(Cl)cc1Cl | -31% | -11 | u | -2 | u | -24%
Cc1ccc(N=c2oc3cc(O)ccc3cc2C(N)=O)cc1 | -187% | 81* | 25% | 56* | -1% | -46%
Cc1cc(C)cc(NC(=O)CCn2ccnc2)c1 | -3% | -9 | 18% | -1 | 4% | -1%
CCOC(=O)c1cc(-c2ccc(N3CCOCC3)cc2)nn1-c1ccc(F)cc1F | -20% | -14 | 12µM* | -1 | 12µM* | 19%
Cc1ccc(C)c(NC(=O)c2nc(Cl)ccc2Cl)c1 | x | 36 | 50% | 26* | 36% | 0%
Cc1ccccc1NC(=O)CN1C(=O)c2cccnc2Oc2ccc(Cl)cc21 | -4% | 18 | u | 0 | u | 12%
O=C(NCc1ccc2c(c1)OCO2)C1CCN(Cc2cnn(-c3ccccc3)c2-n2cccc2)CC1 | -4% | 7 | 38% | -2 | u | x
COC(=O)Cn1nnc(-c2cccc(OC)c2)n1 | -4% | 65* | 1%[5.75 µM] | 22* | 2% | 1%
CC(=O)N/C(=N\c1nc(C)cc(C)n1)Nc1ccccc1Cl | -6% | -1 | 1% | 7 | 1% | 13%
O=C(COc1ccccc1)N/N=C/c1ccc([N+](=O)[O-])o1 | -17% | 9 | 10µM* | 11* | 8.3µM* | -9%
O=C(NNC(=S)Nc1ccccc1)c1cc(-c2cccnc2)nc2ccccc12 | -5% | 5 | 1.2µM* | 2 | u | 2%
COC(=O)N/N=C/c1ccc([N+](=O)[O-])o1 | -8% | -4 | 12µM* | -2 | 13µM* | 5%
Cc1ccc(NC(=O)Cn2nnc(C(=O)NCc3ccc4c(c3)OCO4)c2N)cc1 | -6% | -5 | 32% | 1 | 0% | 26%
COc1ccc(NC(=O)C2CC(=O)OC2c2ccccc2)cc1 (centres undefined) | 4% | -2 | 9.3µM* | -1 | -6% | -7%
COc1ccc(NC(=O)c2ncn[nH]2)cc1 | -4% | 14 | x | 9 | 83% | 4%
CC(C)C(C(=O)NCC1CCCO1)N(Cc1cccs1)C(=O)CNS(=O)(=O)c1ccccc1 (centres undefined) | -6% | 3 | -19% | -6 | -9% | 1%
O=C1CCCc2[nH]c(-c3ccccc3)nc21 | 0% | 59* | u | 37* | 51% | -1%
CCOc1ccc(N(Cc2cc3cc(OC)ccc3[nH]c2=O)S(C)(=O)=O)cc1 | -19% | -11 | 1% | 5 | -2% | 14%
Cc1cc(C(=O)CN2C(=O)C3CC=CCC3C2=O)c(C)n1-c1ccccc1 (centres undefined) | -22% | 111* | 215% | 58* | 110% | -2%
CCOc1ccccc1N(CC(=O)Nc1ccc2c(c1)OCCO2)S(C)(=O)=O | 2% | 25 | 4.1µM* | -1 | -8% | -3%
